This is part of a sample that, as a whole, favours compounds with a hit. Of some 83,000 tested, about 20% had one in any assay.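 Assay: single dose, 48 h. Readout: percent growth (0 = no net growth; negative = cell death). Active: <10.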 Unmarked numbers belong to inactive results. Calls of active or inactive are those of the source.

In PubChem BioAssay (NCI) one finds growth data, which are given here for 37 molecules.

The subject of one test is MCF7 breast. Nature of the test: NCI-60 one-dose screen, 48 h (100 = growth as untreated, 0 = no growth, -100 = all killed). The note with it: 10 µM unless noted.
Take `COc1ccc(-c2oc3cc(O)c(OC)c(O)c3c(=O)c2OC)cc1O`: the growth was 19%.

For the molecule `c1ccc(-c2nnc(Nc3nnc(-c4ccccc4)s3)s2)cc1`, the growth is 67.6%.

Regarding `CCN1CCN(c2cc(-c3cn[nH]c3-c3cc(C)cc(OC)c3)nc(-c3cccnc3)n2)CC1`, the growth is 82.6%.

As for `CCCn1cnc2c1c(=O)n(CCCCC(C)=O)c(=O)n2C`, the growth is 92.6%.

Take `O=C1C2C3C=CC(O3)C2C(=O)N1Nc1ccccc1` (stereo not drawn): the growth is 98.9%.

Regarding `O=C(Nc1ccncc1)C(=O)c1cn(S(=O)(=O)c2cccc(F)c2)c2ccccc12`, the growth is 5.06% (active).

With `COc1ccc(-c2csc(NC(=O)c3cc(OC)c(OC)c(OC)c3)n2)cc1`, the growth is 98.3%.

`CCC1=C(c2ccc(OC)cc2)C(C)(C)Oc2cc(O)c(CN3CCCC3)cc21`: the growth is 89.7%.

Turning to `CCOc1nc(-c2ccccc2)cc2c(O)c(-c3nnco3)[nH]c(=O)c12`, the growth is 23.3%.

Consider `C=C1CC[C@@H]2[C@](C)(COC(C)=O)[C@H](OC(C)=O)CC[C@@]2(C)[C@@H]1CC(Nc1ccc(S(=O)(=O)Nc2cc(C)on2)cc1)C1=CCOC1=O` (stereo partly drawn), for which the growth was 12.3%.

On to `COc1ccc(C2=NN(C(=O)c3cc(OC)c(OC)c(OC)c3)C(c3ccc(C#N)cc3)C2)cc1OC` (stereo not drawn), for which the growth is 27%.

Consider `O=C1/C(=N/O)CCc2ccccc21`, for which the growth was 96.3%.

As to `O=C(/C=C/c1cccnc1)NCCCCC1CCCN(C(=O)c2ccccc2)C1` (stereo not drawn), the growth is 54.4%.

As for `COc1ccc(Nc2ccnc(NCCCNc3ccnc4cc(Cl)ccc34)n2)cc1`, the growth was -2.74% (active).

As to `COc1ccc2nc(NC(=O)c3cc(-c4ccc(F)cc4)n4nc(-c5ccccc5)cc4n3)sc2c1`, the growth was 86.8%.

As for `COc1cc(/C=C/C(=O)N2CCN(C(=O)/C=C/c3ccccc3)CC2)cc(OC)c1OC`, the growth was 110%.

Consider `O=C1C[C@@H]2/C(=C(O)\C=C\c3ccccc3)C(=O)C=C[C@@H]2O1`, for which the growth is 6.03% (active).

Turning to `COc1cc(/C=C/c2nnc(-c3cc(-c4ccccc4)n[nH]3)o2)cc(OC)c1OC`, the growth was 92%.

Take `O=[N+]([O-])c1ccc2c(c1)S(=O)c1cc([N+](=O)[O-])ccc1N2`: the growth is 99.2%.

Regarding `C/C(=C\CCc1ccoc1)CC/C=C(\C)CCCN1CCC(CO)CC1`, the growth was 28.9%.

For the molecule `O=C1/C(=C/c2ccc([N+](=O)[O-])o2)Oc2ccc(Cl)cc21`, the growth was -24.6% (active).

With `COc1cc(C2NC(c3ccc(Cl)cc3)C(C)/C(=N/NC(N)=S)C2C)cc(OC)c1OC` (stereo not drawn), the growth was 90.3%.

Regarding `CCC(CC)NCCCCCNc1cc(OC)cc2cccnc12`, the growth is 58.4%.

As for `CCOc1nc(-c2ccccc2)cc2c(O)c(C(=O)n3nc(C)cc3C)[nH]c(=O)c12`, the growth is 101%.

With `O=C(/C(=N/O)S(=O)(=O)c1ccccc1)c1cccs1`, the growth is 98%.

Regarding `COc1cc(C2NC(c3ccc(Cl)cc3)C(C)C(=NC(=O)c3cnccn3)C2C)cc(OC)c1OC` (stereo not drawn), the growth is 93.1%.

Consider `COc1ccc2c(c1)C(=O)/C(=C/c1ccc([N+](=O)[O-])s1)O2`, for which the growth was 3% (active).

In the case of `COc1cc(C(=O)/C=C/c2cccnc2Nc2ccccc2)cc(OC)c1OC`, the growth is -73% (active).

With `CCCCn1c(Cc2ccc(Cl)cc2)nc2cc(OC)c(OC)cc2c1=O`, the growth is 86.5%.

In the case of `OCCOc1c(Cl)cc(Cl)cc1Cl`, the growth was 89%.

For the molecule `COc1ccc2nc3cc(Cl)ccc3c(N3CCN(c4ccnc(Nc5ccc(F)cc5)n4)CC3)c2c1`, the growth was 48.8%.

Regarding `COc1ccc(-c2cc(Cc3cccs3)c(=O)n(Cn3ccc4ccccc43)n2)cc1`, the growth was 95.2%.

Consider `CCc1[nH]nc(-c2ccc(OC)cc2)c1-c1ccccc1OCCN(CC)CC`, for which the growth is 93.2%.

For the molecule `COc1ccc(-c2cc(C(=O)Nc3nc4cc(C)c(C)cc4s3)nc3cc(-c4ccccc4)nn23)cc1OC`, the growth was 99%.

`Nc1ccc2c3c(cccc13)-c1ccccc1-2`: the growth is 88.8%.

`COc1cccc(-c2nnc(N)o2)c1`: the growth was 101%.

Turning to `COc1cc2c(cc1OCCCOc1ccc(-c3cc4ccccc4c4ccccc34)cc1)N=C[C@@H]1CCCN1C2=O`, the growth was -75.1% (active).

A further test deals with HCT-116 colon. The description is as above. The note with it: 10 µM unless noted.
On to `COc1ccc(-c2oc3cc(O)c(OC)c(O)c3c(=O)c2OC)cc1O`, for which the growth is 2.2% (active).

For the molecule `c1ccc(-c2nnc(Nc3nnc(-c4ccccc4)s3)s2)cc1`, the growth was 97.9%.

Take `CCN1CCN(c2cc(-c3cn[nH]c3-c3cc(C)cc(OC)c3)nc(-c3cccnc3)n2)CC1`: the growth is 38.4%.

Consider `CCCn1cnc2c1c(=O)n(CCCCC(C)=O)c(=O)n2C`, for which the growth is 96.8%.

`O=C1C2C3C=CC(O3)C2C(=O)N1Nc1ccccc1` (stereo not drawn): the growth was 106%.

In the case of `O=C(Nc1ccncc1)C(=O)c1cn(S(=O)(=O)c2cccc(F)c2)c2ccccc12`, the growth was 19.5%.

With `COc1ccc(-c2csc(NC(=O)c3cc(OC)c(OC)c(OC)c3)n2)cc1`, the growth is 106%.

For `CCC1=C(c2ccc(OC)cc2)C(C)(C)Oc2cc(O)c(CN3CCCC3)cc21`, the growth was 46.9%.

Consider `CCOc1nc(-c2ccccc2)cc2c(O)c(-c3nnco3)[nH]c(=O)c12`, for which the growth was 39.7%.

For `C=C1CC[C@@H]2[C@](C)(COC(C)=O)[C@H](OC(C)=O)CC[C@@]2(C)[C@@H]1CC(Nc1ccc(S(=O)(=O)Nc2cc(C)on2)cc1)C1=CCOC1=O` (stereo partly drawn), the growth is -1.13% (active).

For `COc1ccc(C2=NN(C(=O)c3cc(OC)c(OC)c(OC)c3)C(c3ccc(C#N)cc3)C2)cc1OC` (stereo not drawn), the growth is 13.6%.

Turning to `O=C1/C(=N/O)CCc2ccccc21`, the growth was 83.6%.

In the case of `O=C(/C=C/c1cccnc1)NCCCCC1CCCN(C(=O)c2ccccc2)C1` (stereo not drawn), the growth was 7.85% (active).

Turning to `COc1ccc(Nc2ccnc(NCCCNc3ccnc4cc(Cl)ccc34)n2)cc1`, the growth is -100% (active).

With `COc1ccc2nc(NC(=O)c3cc(-c4ccc(F)cc4)n4nc(-c5ccccc5)cc4n3)sc2c1`, the growth was 61.5%.

As to `COc1cc(/C=C/C(=O)N2CCN(C(=O)/C=C/c3ccccc3)CC2)cc(OC)c1OC`, the growth is 105%.

For `O=C1C[C@@H]2/C(=C(O)\C=C\c3ccccc3)C(=O)C=C[C@@H]2O1`, the growth was -90.6% (active).

Take `COc1cc(/C=C/c2nnc(-c3cc(-c4ccccc4)n[nH]3)o2)cc(OC)c1OC`: the growth is 119%.

Consider `O=[N+]([O-])c1ccc2c(c1)S(=O)c1cc([N+](=O)[O-])ccc1N2`, for which the growth was 94%.

For `C/C(=C\CCc1ccoc1)CC/C=C(\C)CCCN1CCC(CO)CC1`, the growth is 31%.

In the case of `COc1cc(C2NC(c3ccc(Cl)cc3)C(C)/C(=N/NC(N)=S)C2C)cc(OC)c1OC` (stereo not drawn), the growth was 73.1%.

Regarding `CCC(CC)NCCCCCNc1cc(OC)cc2cccnc12`, the growth was 90.5%.

Consider `CCOc1nc(-c2ccccc2)cc2c(O)c(C(=O)n3nc(C)cc3C)[nH]c(=O)c12`, for which the growth is 101%.

In the case of `O=C(/C(=N/O)S(=O)(=O)c1ccccc1)c1cccs1`, the growth was 96.4%.

For `COc1cc(C2NC(c3ccc(Cl)cc3)C(C)C(=NC(=O)c3cnccn3)C2C)cc(OC)c1OC` (stereo not drawn), the growth is 78.9%.

As to `COc1ccc2c(c1)C(=O)/C(=C/c1ccc([N+](=O)[O-])s1)O2`, the growth is -0.508% (active).

Take `COc1cc(C(=O)/C=C/c2cccnc2Nc2ccccc2)cc(OC)c1OC`: the growth was -94.9% (active).

With `CCCCn1c(Cc2ccc(Cl)cc2)nc2cc(OC)c(OC)cc2c1=O`, the growth was 52.5%.

Regarding `OCCOc1c(Cl)cc(Cl)cc1Cl`, the growth was 109%.

Regarding `COc1ccc2nc3cc(Cl)ccc3c(N3CCN(c4ccnc(Nc5ccc(F)cc5)n4)CC3)c2c1`, the growth was 41.4%.

For the molecule `COc1ccc(-c2cc(Cc3cccs3)c(=O)n(Cn3ccc4ccccc43)n2)cc1`, the growth is 106%.

Take `CCc1[nH]nc(-c2ccc(OC)cc2)c1-c1ccccc1OCCN(CC)CC`: the growth is 83.9%.

On to `COc1ccc(-c2cc(C(=O)Nc3nc4cc(C)c(C)cc4s3)nc3cc(-c4ccccc4)nn23)cc1OC`, for which the growth is 108%.

On to `Nc1ccc2c3c(cccc13)-c1ccccc1-2`, for which the growth is 92.2%.

Regarding `COc1cccc(-c2nnc(N)o2)c1`, the growth was 100%.

Turning to `COc1cc2c(cc1OCCCOc1ccc(-c3cc4ccccc4c4ccccc34)cc1)N=C[C@@H]1CCCN1C2=O`, the growth was -23.1% (active).
